# Measured values published in ChEMBL document CHEMBL3988442, “University of Dundee, Small-Polar-MMV Screening Library” (2021).
# About 900 (1.7%) of roughly 53,000 compounds showed an effect of 50% or more. For the sample, strong results were picked, then their nearest neighbours and some compounds at random.
# Test system: Mycobacterium tuberculosis
# Assay: Cornell - Phenotypic assay to identify agents that inhibit growth of Mycobacterium tuberculosis
# Assay type: functional
# Design: scale not given: direction of the effect not stated beside the values
# Details: 10 mM as filed; unlikely as a test dose
row,SMILES,Percent Effect
1,CCOCC1CCN(C(=O)C(c2ccccc2F)N(C)C)CC1 (centres undefined),28.27%
2,CCOC(C)c1nc(Cn2cc(C)cn2)cs1 (centres undefined),25.14%
3,O=C(O)c1cc(-c2ccn(CC3CC3)n2)n2ccccc12,99.83%
4,CCOc1cccc(COC(=O)c2ccc(F)cn2)n1,26.62%
5,c1cc2c(cc1CN1CCN(Cc3noc(C4CC4)n3)CC1)OCO2,10.54%
6,COCc1nc2cc(NCc3scnc3C)ccc2o1,107%
7,Cc1nccc(-c2cccc(NCC(=O)N3CCNC(=O)C3)c2)n1,4.567%
8,Cl.c1csc(-c2noc(C3CNC3)n2)c1,106.9%
9,CCc1noc(C(C)N2CCc3c(ncn3C3CC3)C2)n1 (centres undefined),-20.08%
10,CCN(CC)CCNS(=O)(=O)c1cccc(CSC)c1,5.575%
11,CC(C)(C)n1ncc2c(=O)[nH]c(N3CCN(CC(F)F)CC3)nc21,62.42%
12,O=C(Nc1cccc(N2CCCC2)c1)C1CCCN1c1nccs1 (centres undefined),57.22%
13,COCc1cccc(NCc2cccnc2)c1,-54.85%
14,Cc1nn(C)c2nc(-c3ccccn3)nc(NCCC3CCCN3C)c12 (centres undefined),-44.58%
15,C=Cn1ncc(CN2CCc3nc(-c4ccncc4)nc(O)c3C2)c1C,24.59%
16,Cc1ncsc1C(=O)N1CCCC(n2cncn2)C1 (centres undefined),-11.33%
17,COC(=O)[C@@H](NC(=O)c1coc(COc2cccc(F)c2)n1)C(C)C,30.38%
18,CN(C)Cc1cnn(-c2ccccc2C(=O)NCCC2CCCN2C)c1 (centres undefined),17.58%
19,CN(C)c1nccc(C2CCN(C3CCCCC3O)CC2)n1 (centres undefined),-26.39%
20,CCCC(=O)N(CCCN1CCOCC1)c1nc2c(C)c(C)ccc2s1.Cl,69.7%
21,NC(=O)C1CCCN(Cc2ccc(C(=O)Nc3cnns3)cc2)C1 (centres undefined),2.81%
22,CCS(=O)(=O)N1CCCn2cnc(COc3cccnc3)c2C1.O=C(O)C(F)(F)F,13.68%
23,COc1ccc(Br)c(NC(=O)NCc2ncnn2C)c1,-5.732%
24,Cl.NCC(=O)N1CCCC1c1n[nH]cc1-c1ccccc1F (centres undefined),-8.12%
25,CCNC(=O)c1cn2cc(-c3ccccc3Cl)n(CC3CC3)c(=O)c2n1,93.59%

row,SMILES,Percent Effect
1,c1cnc(Nc2ccc(C3CCCCN3Cc3ccncc3)cn2)nc1 (centres undefined),63.94%
2,CCOc1ccc(NC(=O)NCc2csc(NC)n2)cc1C,21.98%
3,CCc1cc(NC(=O)C(c2cccc(F)c2)N2CCOCC2)[nH]n1 (centres undefined),-14.2%
4,COc1ccc(OC)c(C2CCN(CC(C)(C)N3CCOCC3)C2)c1 (centres undefined),-53.82%
5,CCN(Cc1ccccc1)S(=O)(=O)C1CCS(=O)(=O)CC1,11.98%
6,c1cc(N2CCCCC2)ccc1-c1noc(CN2CCOCC2)n1,5.485%
7,COc1c(Br)cccc1CCNC(=O)c1ccon1,37.39%
8,CC(C)N(Cc1ccc(Cl)c(Cl)c1)C(=O)CCn1cncn1,29.65%
9,NC(=O)C1CN(C(=O)Nc2cc(Cl)cc(Cl)c2)CCO1 (centres undefined),103.4%
10,COCCN1CC(C(=O)Nc2ccc3c(c2)CCC(=O)N3C)CC1=O (centres undefined),-14.74%
11,CS(=O)(=O)N1CCN(C(=O)c2cncs2)CC(C(N)=O)C1 (centres undefined),53.86%
12,Cc1cc(C2CCCCN2C(=O)c2cccn2C)nc2nccn12 (centres undefined),14.54%
13,COc1ccc(-c2nnc(SC(C)C(=O)NC3CCCC3)[nH]2)c(OC)c1 (centres undefined),-11.32%
14,CC(Nc1cccc(COCc2ccco2)c1)C(=O)NC(N)=O (centres undefined),25.61%
15,CCOc1cccc(CCNC(=O)Cc2ccn[nH]2)n1,-3.182%
16,CN(Cc1ccc2c(c1)OCO2)C(=O)c1ccc(C2CCCNC2)cc1 (centres undefined),14.52%
17,Cc1nc(CCN2CCC(Oc3ccccc3F)CC2)cs1,0.3496%
18,Cn1nc2c(c1NC(=O)c1cccs1)CCC2,1.253%
19,CC(C)CCc1n[nH]c(C(=O)O)c1Cl,-0.9753%
20,CCc1cc(N(C)Cc2cc[nH]n2)n2nc(C)c(C)c2n1,4.829%
21,CCc1nc(C2CCCN2C(=O)c2csc(COC)n2)no1 (centres undefined),-20.84%
22,CCCc1nc2c(c(C)c(C)n2Cc2cccnc2)c(N)c1CC,0.8008%
23,COc1cccc(C(=O)Oc2cc(=O)n3cccc(C)c3n2)c1,35.2%
24,COc1ccc(C)cc1NC(=O)Nc1cnc(O)nc1O,28.36%
25,CCc1cn[nH]c1C1CCN(c2cc(C)c3cccc(OC)c3n2)CC1,57.17%

row,SMILES,Percent Effect
1,NC(=O)C1CCCN1C(=O)c1cc(C2CC2)nc2ccc(F)cc12 (centres undefined),-27.79%
2,Cc1nccc(C2(C)CCCNC2)n1.Cl.Cl (centres undefined),-29.52%
3,Cc1c(-c2cc(C(F)(F)F)nc(N3CCC(N)CC3)n2)cnn1C,2.397%
4,O=C(Cc1noc2ccccc12)N1CCCC1c1noc(C2CC2)n1 (centres undefined),0.3643%
5,COc1ccccc1CC(=O)NC(C)c1nc2cccnc2n1C(C)C (centres undefined),-9.677%
6,CN(C)c1nccc(C2CN(c3ccccc3)CCO2)n1 (centres undefined),59.44%
7,CN(C)[C@@H]1CCN(C(=O)c2cccn2C)[C@H]1Cc1cnn(C)c1.O=C(O)C(F)(F)F,-22.73%
8,COc1cccc(CNCc2ccc(F)cc2Cl)c1O,52.17%
9,Cc1noc2ncc(S(=O)(=O)N3CCCC(C)(C)CC3)cc12,49.9%
10,CC(=O)OC1CN(c2nc3c(C(F)(F)F)cccc3s2)C1,5.311%
11,N[C@H]1CC[C@@H](n2cc(C(=O)NC3CCc4ccccc4C3)nn2)CC1 (some centres undefined),43.67%
12,O=C(O)C(F)(F)F.O=C(O)C(F)(F)F.OCCN1CC2(CCN(CC3CC3)CC2)c2ccccc21,53.69%
13,CCNc1nnc(CCn2nc(C)c(Br)c2C)s1,29.93%
14,Cc1noc(C)c1CN1CCC(c2nnc(Cn3cccn3)n2C)CC1,16.69%
15,COc1ccncc1NCc1ccsc1,-60.05%
16,Cn1cc(CN2CCc3nc4sccc4c(=O)n3CC2)cn1,-10.08%
17,COc1ccccc1-c1cc(NC(=O)COCC2CC2)[nH]n1,43.6%
18,COCCN1CCC(c2cncc(N(C)C)n2)CC1,-17.24%
19,OCCOc1cc(F)ccc1NCc1ccc(F)c(F)c1,11.25%
20,Cc1cnn(CCCNCc2csc(COc3ccccc3)n2)c1,86.59%
21,NCc1n[nH]c(=O)n1-c1cccc(Cl)c1Cl,-49.88%
22,COc1ccc(C2CN(c3nc(C)cc(C)n3)CCN2C(C)=O)cc1 (centres undefined),37.66%
23,COC(=O)N1CCC(CNC(=O)C2CCN(S(C)(=O)=O)CC2)CC1,-2.459%
24,NC1(CN2CCCCC2)CCCCC1,-23.07%
25,CC(=O)N1CCN(C(=O)Nc2ccccc2Cl)[C@H]2CS(=O)(=O)C[C@H]21,4.723%

row,SMILES,Percent Effect
1,CCC(C)NC(=O)c1coc(COc2cccc(F)c2)n1 (centres undefined),60.97%
2,CC(Cn1cccn1)NCc1nc(-c2cccs2)no1 (centres undefined),28.55%
3,COc1cccc(N2CCN(Cc3ncc[nH]3)CC2=O)c1,-18.02%
4,Cc1cc(C)cc(OCCN2CCn3c(C)nnc3C2)c1,12.04%
5,Cc1cccc(CN2CCCCC23CCNC3)n1.O=C(O)C(F)(F)F.O=C(O)C(F)(F)F (centres undefined),9.569%
6,CS(=O)(=O)N[C@@H]1CN(C(=O)c2ccccn2)[C@@H]2CCCO[C@@H]21.O=C(O)C(F)(F)F,24.81%
7,CNC(=O)CS(=O)(=O)C1CCN(S(=O)(=O)c2ccccc2Br)CC1,7.561%
8,CCc1nnc(CN(CC)C(=O)C2CC(=O)N(C3CC3)C2)o1 (centres undefined),3.101%
9,Cc1cc(O)nc(C2CN(CCO)CCO2)n1 (centres undefined),-14.9%
10,CC(C)C1SCC(=O)Nc2c1c(O)nn2C1CCCCC1 (centres undefined),13.37%
11,COc1cccc(CNC(=O)Cn2ccc3c(C)nn(C)c3c2=O)c1,4.678%
12,COc1ccccc1NC(=O)c1cnc(C2CCN(C(C)=O)C2)nc1C (centres undefined),26.28%
13,CCn1cc2c(n1)C(COC)CN(Cc1ccoc1)C2 (centres undefined),-14.11%
14,COc1ccccc1OCCNCCn1cccn1,4.031%
15,COCCCN(Cc1ccncc1)c1ncc(C#N)cc1Cl,15.37%
16,O=C(O)c1ccccc1-c1ccc(CN2CC(c3ccncn3)C2)o1,60.18%
17,Cc1ccc2c(c1)[C@@H](CC(=O)N(C)C)CCO2,3.607%
18,COCCC(=O)N1CCC(c2cncc(Oc3cccnc3)n2)CC1,-4.018%
19,CC(=O)N1CCN(C(C)c2ccc(Br)cc2)CC1 (centres undefined),29.59%
20,CCN1CCC2(CC1)CN(CCO)c1ccccc12,-37.58%
21,CNC(=O)C(C)CN(C)C(=O)Nc1cc(F)cc(Br)c1 (centres undefined),72.87%
22,CCn1cc(NC(=O)CN2CCC(Oc3ccc(F)cc3)CC2)c(C)n1.Cl,59.25%
23,CC(=O)N[C@@H]1CN(Cc2cccs2)C[C@H]1c1ccc(C)o1,10.2%
24,Fc1cccc(N2CCCC3(CN(Cc4nccs4)CCO3)C2)c1.O=C(O)C(F)(F)F.O=C(O)C(F)(F)F (centres undefined),39.92%
